# Test results taken from PubChem BioAssay (Tox21).
# Activity calls are given as the source filed them. Calls come from the whole dose curve. Positions of bridges follow the written chain, without caps; N, C: chain ends. Non-standard residues stand in square brackets, D forms with d. Residues, ends and D or L forms follow the SMILES beside them. hArg = N=C(N)NCCCC[C@H](N)C(=O)O; Mpa = O=C(O)CCS
# Assay: qHTS assay to identify small molecule agonists of the sonic hedgehog signaling (Shh) pathway (AID 1259368);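 note: NIH/3T3-derived 3T3Gli1-Luc cells carrying a stable Gli1-driven firefly luciferase reporter; nearly all actives have a fitted effect of over 15% in size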
# Conditions: NIH/3T3 Gli1-Luc reporter, luciferase, 24 h, stronger effect = higher value; series mostly up to 92.4 µM
# Source text: National Center for Advancing Translational Sciences [NCATS]
# NIH Chemical Genomics Center [NCGC]
# U.S. Environmental Protection Agency [EPA]
# National Institutes of Environmental Health Sciences [NIEHS]
# National Toxicology Program [NTP]
# The sonic hedgehog (Shh) pathway is essential for normal embryonic development. Dysregulation of the Shh pathway can cause severe developmental defects in organs. Therefore chemicals that interfere with the pathway are potential developmental toxicants. A cell line designated 3T3Gli1-Luc (DMB/OARSA/CFSAN/FDA, Laurel, MD), a NIH/3T3 derived clone containing stably integrated Gli1-Luc reporter is used to detect chemical interference of the Shh pathway, by changes in the expression of the firefly Luc gene under the control of the Gli1 transcriptional response element. This cell line was used to screen Tox21 libraries for identifying and prioritizing the potential developmental toxicants that interfere Shh pathway.
# 3T3 Gli1-Luc cells were dispensed at 2,000 per well in 5uL of culture medium into white solid bottom 1536-well plates (Greiner Bio-One, Monroe, NC) using a Multidrop Combi (Thermo Scientific, Waltham, MA) dispenser. The assay plates were incubated at 37 C and 5% CO2 for 4hr, and then 23nL of compounds dissolved in DMSO and positive control were transferred using a Pintool station (Wako, San Diego, CA). The assay plates were incubated at 37C and 5% CO2 for 24hr. For luciferase read, 4uL of Amplite Luciferase reporter gene assay reagent (AAT Bioquest, Inc. Sunnyvale, CA) was added to each well of the assay plates using Flying Reagent Dispenser (FRD, Aurora Discovery, San Diego, CA) and incubated at room temperature for 30min. The luminescence signal was measured using a ViewLux plate reader (Perkin Elmer, Shelton, CT).
# % is set by controls: 0 for no effect and ±100 for the full control effect.
Structure (SMILES),outcome,activity change
CC(=O)CCc1ccc(OC(C)=O)cc1,inactive,–
COc1cc2c(cc1OC)C(=O)C(CC1CCN(Cc3ccccc3)CC1)C2 (stereo not given),inactive,–
O=C(Cn1ccnc1[N+](=O)[O-])NCc1ccccc1,inactive,–
CCC(=O)c1c(O)cc(O)cc1O,inactive,–
CC1(C)Cc2cccc(N)c2O1,inactive,–
Cc1c(N)cccc1Cl,inactive,–
O=C1c2ccccc2C(=O)c2cc(Cl)ccc21,–,1.3% [at 8.39 µM] (inactive)
OC1(c2ccc(Cl)cc2)CCNCC1,inactive,–
O=C(O)CCCCCC(=O)O,inactive,–
CO/N=C(/C(=O)N[C@@H]1C(=O)N2C(C(=O)[O-])=C(C[n+]3ccn4ncccc43)CS[C@H]12)c1nsc(N)n1,inactive,–
CC(Oc1cc(Cl)ccc1Cl)C(=O)O (stereo not given),inactive,–
O=C(O)CONC(=O)c1ccccc1,inactive,–
CCCC(=O)OCCC(C)CCC=C(C)C (stereo not given),inactive,–
CC(=O)c1cc(C)oc1C,inactive,–
CCCCCC/C=C/C(=O)OC,inactive,–
CC1=C(C(=O)O)N2C(=O)[C@@H](NC(=O)[C@H](N)C3=CCC=CC3)[C@H]2SC1,inactive,–
C=CCCCCCCCCC(=O)OCCCC,inactive,–
CCCC(CC)c1ccccc1 (stereo not given),inactive,–
O/N=C/C=N/O,inactive,–
CC1OCCC1=O (stereo not given),inactive,–

Structure (SMILES),outcome,activity change
CCc1occc(=O)c1O,inactive,–
CCC(=O)CC,inactive,–
OC[C@H]1O[C@@H](O[C@@H]2[C@@H](CO)O[C@](O)(CO)[C@H]2O)[C@H](O)[C@@H](O)[C@H]1O,inactive,–
CC(C)[C@H]1CC[C@H](C)C[C@@H]1O,inactive,–
O=NN(CCCl)C(=O)NC1CCCCC1,inactive,–
OC[C@@H](O)C(O)[C@@H](O)CO (stereo not given in full),inactive,–
OC1OCCOC1O (stereo not given),inactive,–
C=CC/C=C/C,inactive,–
CCC(C)C(=O)OCCc1ccccc1 (stereo not given),inactive,–
O=C1CCC(=O)N1Cl,inactive,–
CC(C)COC(=O)c1ccccc1,inactive,–
NC(=O)[C@@H]1CSSCCC(=O)N[C@@H](CCCCN=C(N)N)C(=O)NCC(=O)N[C@@H](CC(=O)O)C(=O)N[C@@H](Cc2c[nH]c3ccccc23)C(=O)N2CCC[C@H]2C(=O)N1 ([Mpa][hArg]GDWPC-NH2; disulfide 1-7),inactive,–
Cc1ccc(C(=O)O)cc1[N+](=O)[O-],inactive,–
CCC(C)C(C)=O (stereo not given),inactive,–
CCCCCCCCCCCCCCCCCC#N,inactive,–
CC(C)NC(=O)c1ccc(C=O)cc1,inactive,–
CCC(C(=O)OCCN1CCOC(c2ccccc2)C1C)c1ccccc1 (stereo not given),inactive,–
CC(N)CCCC(C)(C)O (stereo not given),inactive,–
CC1(C)O[C@H]2CC(=O)OC[C@]23[C@H]2CC[C@@]4(C)[C@H](c5ccoc5)OC(=O)[C@H]5O[C@]54[C@]2(C)C(=O)C[C@@H]13,inactive,–
CC(C)Cn1cnc2c1c(=O)n(C)c(=O)n2C,inactive,–
